Results from PubChem BioAssay (NCI).
About 83,000 compounds went through this panel and 20% of them were active in at least one assay; those are over-represented in the sample as a whole.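 Treatment: one concentration, 48 hours, 96-well format. Scoring: percent growth, with anything below 10 considered active.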 Calls of active or inactive are those of the source.

Assays:
Test in all cases: NCI-60 one-dose screen, 48 h (100 = growth as untreated, 0 = no growth, -100 = all killed)
Settings in all cases: 10 µM unless noted
[1] = system: SR leukemia
[2] = system: RPMI-8226 leukemia
[3] = system: OVCAR-8 ovarian
[4] = system: OVCAR-5 ovarian
[5] = system: OVCAR-4 ovarian
[6] = system: SK-OV-3 ovarian
[7] = system: IGROV1 ovarian
[8] = system: OVCAR-3 ovarian
[9] = system: HS 578T breast
[10] = system: NCI/ADR-RES ovarian
[11] = system: T-47D breast
[12] = system: BT-549 breast
[13] = system: MDA-MB-435 melanoma
[14] = system: SW-620 colon
[15] = system: MCF7 breast
[16] = system: HCT-116 colon
[17] = system: HCC-2998 colon
[18] = system: KM12 colon

Measured: growth

O=c1cc(-c2nccc3c2[nH]c2ccccc23)c2cc(Cl)ccc2o1
inactive: [1] 15.2% | [2] 39.3% | [3] 54.4% | [4] 111% | [5] 56.6% | [6] 41.3% | [7] 61.3% | [9] 37.3% | [10] 33.4% | [11] 59.4% | [12] 36.1% | [14] 34.3% | [15] 27.2% | [17] 74.2% | [18] 29%
active: [8] 7.46% | [13] 1.21% | [16] 8.73%

COc1ccc(-c2cn(Cc3ccc4c(Br)cc(Br)c(O)c4n3)nn2)cc1
inactive: [2] 67.2% | [3] 88.7% | [4] 95.6% | [5] 96.2% | [6] 108% | [7] 56.6% | [8] 73.2% | [9] 109% | [10] 102% | [11] 65.1% | [12] 111% | [13] 89% | [14] 75.4% | [15] 67.4% | [16] 77.8% | [17] 101% | [18] 99.4%
active: [1] -23.1%

CCCCCCCC/C=C\CCCCCCCCOc1ccc(CC(=O)NCC[N+]2(C)CCCC2)cc1
inactive: [1] 50.3% | [2] 58.2% | [3] 50.4% | [4] 25% | [5] 62.1% | [6] 104% | [8] 84.3% | [9] 84.2% | [10] 111% | [11] 77.2% | [12] 73.6% | [13] 77.2% | [14] 54.5% | [15] 57.1% | [16] 53.2% | [17] 37.2% | [18] 27.5%
active: [7] -11.8%

Cc1ccc(Nc2cc(N)nc(N)n2)cc1
inactive: [1] 105% | [2] 93.5% | [3] 103% | [4] 107% | [5] 96.9% | [6] 98.1% | [7] 92.4% | [8] 99.6% | [9] 100% | [10] 95% | [11] 98.9% | [12] 113% | [13] 106% | [14] 102% | [15] 86.5% | [16] 104% | [17] 96% | [18] 95.5%

O=C(O)c1cc2ccccc2s1
inactive: [1] 104% | [2] 105% | [3] 102% | [4] 103% | [5] 113% | [6] 103% | [7] 106% | [8] 120% | [9] 99.3% | [10] 108% | [11] 91.9% | [12] 108% | [13] 104% | [14] 103% | [15] 111% | [16] 105% | [17] 107% | [18] 108%

CCOC(=O)CC1C(CNC(=O)NC)OC(n2cnc3c(NC(=O)Nc4ccccc4)ncnc32)C1O[Si](C)(C)C(C)(C)C (stereo not drawn)
inactive: [1] 28.2% | [2] 11.2% | [3] 65.4% | [4] 99.6% | [5] 61.2% | [6] 93.6% | [7] 51.1% | [8] 79.6% | [9] 43.9% | [10] 85.6% | [11] 27.1% | [12] 81.6% | [13] 53.6% | [14] 71.2% | [15] 18.1% | [16] 16.7% | [17] 61.8% | [18] 43.4%

CCCCCCC/C=N/NC(=O)c1ccc(-n2cc(-c3ccccc3)nn2)cc1
inactive: [1] 79.4% | [2] 94.3% | [3] 95.6% | [4] 89.9% | [5] 93.1% | [6] 87.8% | [7] 74.9% | [8] 102% | [9] 91.3% | [10] 86.9% | [11] 95.4% | [12] 82.1% | [13] 90.8% | [14] 95.6% | [15] 85.9% | [16] 97.5% | [17] 88% | [18] 86.8%

C1=C2CCCC3=Cc4ccccc4OC23Oc2ccccc21
inactive: [2] 26% | [3] 38.5% | [4] 71.1% | [5] 52.6% | [6] 30.8% | [7] 44.5% | [9] 33.4% | [10] 11.6% | [11] 31.9% | [12] 26.4% | [14] 18.1% | [15] 13.5% | [16] 24% | [17] 58.4% | [18] 19.8%
active: [1] 6.44% | [8] 3.51% | [13] -41.6%

COc1cccc(C2C3=C(COC3=O)N(CCO)c3cc4c(cc32)OCCO4)c1 (stereo not drawn)
active: [1] 9.73% | [8] -59.7% | [9] -5.22% | [10] -35.1% | [13] -28.2% | [16] 3.53% | [17] 4.51% | [18] -11.8%
inactive: [2] 25.4% | [3] 27.7% | [4] 29.8% | [5] 24.2% | [6] 22.6% | [7] 13.8% | [11] 65.3% | [12] 14.5% | [14] 17.7% | [15] 13.1%

CCN1C(=O)N(CC)C2C1NN=c1s/c(=C3\C(=O)N(C)c4ccccc43)c(=O)n12 (stereo not drawn)
active: [8] -14.1% | [10] 9.37% | [13] -34.4% | [16] 8.97%
inactive: [1] 19.3% | [2] 62.1% | [3] 37.6% | [4] 48.9% | [5] 52% | [6] 72.5% | [7] 37.4% | [9] 14.2% | [11] 18.5% | [12] 55.8% | [14] 28.3% | [15] 24.9% | [17] 22.1% | [18] 20.9%

CC1OC(C(=O)N2CCN(CCO)CC2)CC1COC1CCCCC1 (stereo not drawn)
inactive: [1] 88% [50 µM] | [2] 96.3% [50 µM] | [3] 99.2% [50 µM] | [4] 104% [50 µM] | [5] 104% [50 µM] | [6] 97.9% [50 µM] | [7] 98% [50 µM] | [8] 96.7% [50 µM] | [9] 87.2% [50 µM] | [10] 93% [50 µM] | [11] 94.6% [50 µM] | [12] 90.2% [50 µM] | [13] 103% [50 µM] | [14] 101% [50 µM] | [15] 103% [50 µM] | [16] 97% [50 µM] | [17] 109% [50 µM] | [18] 101% [50 µM]

Cc1nn(-c2ccccc2)c(Oc2ccccc2)c1/C=N/NC(=O)Cn1c(=O)sc2ccccc21
inactive: [1] 38.2% | [2] 33.8% | [3] 48.8% | [4] 81.5% | [5] 44.1% | [6] 61% | [7] 54.4% | [8] 61.6% | [9] 67.6% | [10] 44.4% | [11] 14.7% | [12] 25.6% | [13] 54.3% | [14] 72% | [15] 25.4% | [16] 38.1% | [17] 72.2% | [18] 56%

COc1ccc(Cn2cc(C(=O)N=Nc3c(O)[nH]c4ccc(Br)cc34)nn2)cc1
inactive: [1] 77.5% | [2] 100% | [3] 99.2% | [4] 106% | [5] 105% | [6] 108% | [7] 105% | [8] 112% | [9] 114% | [10] 103% | [11] 106% | [12] 111% | [13] 101% | [14] 107% | [15] 86.3% | [16] 77% | [17] 98.5% | [18] 104%

COc1cc2c(c(OC)c1OC)CCC(c1cccc(C(=O)Nc3ccc([N+](=O)[O-])cc3)c1)O2 (stereo not drawn)
active: [2] 9.24% | [11] 9.09%
inactive: [1] 24.9% | [3] 42% | [4] 84.3% | [5] 40.7% | [6] 78.4% | [7] 72.2% | [8] 56.5% | [9] 77.1% | [10] 38.2% | [12] 27.4% | [13] 54.5% | [14] 77.7% | [15] 45.9% | [16] 40.4% | [17] 68.3% | [18] 57.7%

CN1CCN(Cc2ccc(NC(=O)c3cncc(C#Cc4cnc(N)c5ccc(C#N)cc45)c3)cc2C(F)(F)F)CC1
active: [2] -25.3% | [3] -68.4% | [4] -79.6% | [5] -56.8% | [6] -4.83% | [7] -64.1% | [8] 3.19% | [9] -32.1% | [10] -13.6% | [13] -74.3% | [14] -41.3% | [15] -60.8% | [16] -65.7% | [18] -85.1%
inactive: [1] 20% | [11] 10.4% | [12] 37.3% | [17] 32.6%

COc1ccc(-c2nc3cc(C(=O)NC4CCCCC4)ccc3n2C2CCCCC2)cc1
inactive: [1] 51.2% | [2] 79.2% | [3] 107% | [4] 85.6% | [5] 86.6% | [6] 98.7% | [7] 101% | [8] 89.1% | [9] 105% | [10] 90.7% | [11] 87.6% | [12] 94.9% | [13] 99.4% | [14] 101% | [15] 85.2% | [16] 87.1% | [17] 91.8% | [18] 68.6%
